Source: PubChem BioAssay (several laboratories)
Only some compounds are listed: those with a hit (about 3.6% of all), similar ones and a draw of the others.
Anthrax LF inh2: anthrax lethal factor protease inhibition; multiplex microsphere protease cleavage assay, LF; 0.12% of 360,000 active; inhibition, % at 10 µM; P15917
Target sequence (P15917 whole entry, looked up): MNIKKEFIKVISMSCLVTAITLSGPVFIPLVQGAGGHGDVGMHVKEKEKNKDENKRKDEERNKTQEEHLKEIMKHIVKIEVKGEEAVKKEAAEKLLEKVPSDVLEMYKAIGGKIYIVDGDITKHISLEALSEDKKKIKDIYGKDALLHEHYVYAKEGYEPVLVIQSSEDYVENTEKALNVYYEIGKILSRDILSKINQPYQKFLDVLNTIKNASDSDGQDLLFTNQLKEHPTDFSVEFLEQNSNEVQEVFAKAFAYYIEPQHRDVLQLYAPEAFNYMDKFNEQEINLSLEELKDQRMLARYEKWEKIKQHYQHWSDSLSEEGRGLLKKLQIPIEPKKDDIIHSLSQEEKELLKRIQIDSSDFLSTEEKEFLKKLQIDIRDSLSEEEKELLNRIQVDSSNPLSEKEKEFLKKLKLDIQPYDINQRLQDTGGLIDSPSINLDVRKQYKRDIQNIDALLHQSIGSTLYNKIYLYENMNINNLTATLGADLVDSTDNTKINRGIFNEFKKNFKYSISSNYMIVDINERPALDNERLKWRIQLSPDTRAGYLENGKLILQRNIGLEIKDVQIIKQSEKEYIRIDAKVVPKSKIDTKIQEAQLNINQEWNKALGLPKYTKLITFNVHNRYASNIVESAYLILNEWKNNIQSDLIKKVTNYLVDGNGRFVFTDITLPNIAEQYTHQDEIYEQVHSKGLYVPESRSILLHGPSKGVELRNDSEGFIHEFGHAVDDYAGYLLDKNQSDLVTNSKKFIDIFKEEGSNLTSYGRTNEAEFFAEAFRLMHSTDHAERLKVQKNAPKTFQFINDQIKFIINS
BoNT-A LC inh2: blocks Botulinum neurotoxin A light chain protease | multiplex microsphere protease substrate cleavage, flow cytometry | inhibition, % at 10 µM | 0.17% of 360,000 active | AID 588499
Bead autofluor: compound fluorescence in toxin protease inhibitor counterscreen; compound autofluorescence counterscreen, microsphere flow cytometry; hits give high values; fluorescence intensity (concentration not given with the values); 3.1% of 360,000 active; AID 624483; in the data active means fluorescence intensity above about 16000; inconclusive means no clear call, values can overlap the other calls
MazEF act: activators of E. coli MazEF toxin-antitoxin RNase; P0AE70; FAM/BHQ RNA-DNA oligo cleavage fluorescence, 5 h; activation, % at 20 µM; 0.32% of 350,000 active; AID 504720; in the data active means activation above about 50%
BoNT F protease: BoNT F light chain protease inhibition. Multiplex microsphere protease cleavage assay, flow cytometry. inhibition, % at 10 µM. 0.22% of 360,000 active. AID 588497; in the data active means inhibition above about 35%, passing the limit was not always enough; inconclusive means no clear call, values can overlap the other calls
Numbers stand for hits; n = inactive; u = inconclusive; x = no result shown. Unless noted, no stated cut-off is given here; in the data, active means inhibition above about 30%; inconclusive means no clear call, values can overlap the other calls; inactive means below that.

SMILES	Anthrax LF inh2	BoNT-A LC inh2	Bead autofluor	MazEF act	BoNT F protease
O=C(c1ccccc1)N(Cc1ccccc1)c1ccccn1	n	n	n	n	n
CCC(C)(C)NC(=O)C(c1ccc(OC)cc1)N(CCOC)C(=O)CCC(=O)Nc1nccs1 (configuration not stated)	n	n	n	n	n
O=C(NC1CCCCCC1)C1c2ccccc2C(=O)N1CCCN1CCOCC1 (configuration not stated)	n	u	20267	n	n
Cc1ccc(C(O)c2ccncc2)cc1 (configuration not stated)	n	n	17116	n	n
CCC(Sc1nc2ccccc2c(=O)n1CC1CCCO1)C(=O)NCc1cccnc1 (configuration not stated)	n	u	20816	n	n
N#Cc1c(N2CCCCC2)nc(N2CCCCC2)c2c1CCN(Cc1ccccc1)C2	n	u	18858	n	n
O=C1c2cccnc2C(=O)N1Cc1ccc(S(=O)(=O)N2CCN(c3ccc(Cl)cc3)CC2)cc1	n	n	n	n	n
Cc1c(Br)ccc(NC(=O)CCN2C(=O)C3C4CCC(C4)C3C2=O)c1C (configuration not stated)	n	u	23010	n	n
CCc1nc2c(OCc3ccc(Cl)cc3)cccn2c1N(C)C(=O)c1ccco1	n	n	n	x	n
Nc1c(C(O)(C(F)(F)F)C(F)(F)F)ccc2ccccc12	n	n	17206	n	n
O=C(CN1C(=O)NC2(CCCC2)C1=O)N1CCN(C(=O)c2ccco2)CC1	n	n	19470	n	n
COc1ccc2c(c1)S/C(=C\C(=O)c1ccncc1)N2C	n	n	n	140.7	n
O=C1NC[C@H](CCCCN2CCN(Cc3ccccc3)C(=O)C2=O)N(CC2CCCCC2)C1=O	n	n	n	x	n
Cc1noc(C)c1S(=O)(=O)NC(=O)C1(C)CCN1C(=O)Cc1ccc(Cl)cc1Cl (configuration not stated)	n	n	n	x	n
Cn1c(=O)c(=O)n(C)c2cc(S(=O)(=O)N3CCN(c4cccc(C(F)(F)F)c4)CC3)ccc21	n	n	21964	n	n
CN1CCNC(=O)C1CC(=O)O (configuration not stated)	n	u	22031	n	n
Cc1ccc(C)c2[nH]c(=O)c(CN(Cc3nnnn3C3CCCCC3)CC3CCCO3)cc12 (configuration not stated)	n	n	n	n	n
COc1ccc(C(C)=O)cc1CN1C(=O)C(Cc2ccccc2)ON=C1c1ncccc1C (configuration not stated)	n	n	n	x	n
CSc1ccc(NC(=O)CC(C)=O)cc1	n	n	22536	n	n
CCCCOc1ccc(-c2nc(SCC(N)=O)n[nH]2)cc1	n	n	20074	n	n
CC(=O)c1c(C)[nH]c(C(=O)OCC(=O)N(CC(C)C)C2CCS(=O)(=O)C2)c1C (configuration not stated)	n	n	u	n	n
O=C(c1cnn2c(C(F)F)cc(-c3ccccc3)nc12)N1CCOCC1	n	n	21284	n	n
COc1ccc(Oc2ccc3c(C(F)(F)F)cc(C(F)(F)F)nc3n2)cc1	n	u	22263	n	n
O=C(NS(=O)(=O)c1ccc2ccc(S(=O)(=O)NCCSc3ccccc3)cc2c1)c1cccc2ccccc12	n	n	n	x	n
COc1ccc2occ(C(=O)c3cccs3)c2c1	n	n	24929	n	n
SMILES	Anthrax LF inh2	BoNT-A LC inh2	Bead autofluor	MazEF act	BoNT F protease
Cc1nnc(N2CCCC(C(=O)NCc3ccc(OC(C)C)cc3)C2)c2nn(-c3ccccc3)c(C)c12 (configuration not stated)	n	n	24028	88	n
CCN(CC)C(=O)CSc1nnc(-c2ccccc2)n1N	n	n	21307	n	n
Cc1nc2ccccc2n1CC(=O)NCc1ccccc1	n	n	22747	n	n
CC1CCc2nc(NC(=O)C3CC3)sc2C1 (configuration not stated)	n	n	n	n	n
O=C(NC1CCCCC1)C1CCN(S(=O)(=O)c2cccs2)CC1	n	n	n	n	n
COc1ccc(S(=O)(=O)NCc2cccnc2)cc1C	n	n	n	n	u
Cc1cccc(OCc2nnc(NC(=O)Cc3cccs3)s2)c1	n	n	16333	n	n
O=C(CSCc1cccc(Cl)c1)NCc1ccc2c(c1)OCO2	n	n	21289	n	n
O=C(NC1CC1)C1CCN(Cc2cnn(-c3ccccc3)c2-n2cccc2)CC1	n	n	23345	n	n
Cc1ccc2c(c1)CCCN2C(=O)c1c(C)noc1C	n	n	22666	n	n
Nn1c(SCC(=O)Nc2ccc3c(c2)OCCO3)nnc1-c1ccncc1	n	n	n	n	n
COC(=O)CCSc1nc(N2CCOCC2)c2c(c1C#N)CC(C)(C)OC2	n	n	n	n	n
O=C(NCc1ccc(Cl)cc1)C1=Cc2cc(Cl)ccc2OC1	n	n	21246	n	n
Cc1ccc(CNS(=O)(=O)c2ccc3c(c2)OCCO3)cc1	n	n	n	n	n
Cc1cc(Br)ccc1OCC(=O)N(Cc1nc(-c2ccccc2)no1)C(C)C	n	n	20443	n	n
CC(C)c1ccc(O)c(NC(=O)c2cccnc2)c1	n	n	20393	n	n
Cc1cccc(NS(=O)(=O)c2cccc(C(=O)NCCCN3CCOCC3)c2)c1	n	n	n	n	n
CC(=O)c1cccc(OCCN2C(=O)NC(C)(C)C2=O)c1	n	n	n	n	n
COc1ccc(N2C(=O)CCC(C(=O)c3ccccc3)=C2C)cc1	n	u	19774	n	n
O=C(NCc1cccs1)c1cccnc1C(=O)O	n	u	17016	n	n
COc1ccc(/C=c2\sc3nc(-c4ccccc4OC)nn3c2=O)c(OC)c1	n	n	n	n	n
CCn1nc(NC(=O)c2ccco2)c2cc3ccccc3nc21	n	n	16504	n	n
CCCNC(=O)C1(C)CCCN(C(=O)c2sccc2C)C1 (configuration not stated)	n	n	n	x	n
CCOC(=O)C1=C(c2ccccc2)N=c2s/c(=C\c3ccco3)c(=O)n2C1c1cccs1 (configuration not stated)	n	n	n	n	n
COc1ccc(Cl)c(NC(=O)Nc2c(C)n(-c3ccccc3)c(=O)n2C)c1	n	n	n	n	n
SMILES	Anthrax LF inh2	BoNT-A LC inh2	Bead autofluor	MazEF act	BoNT F protease
CCSC1=C(C#N)C(c2cccs2)C(C(=O)OC)=C(C)N1 (configuration not stated)	n	u	22477	n	n
Cc1c(NC(=O)CSc2nccn2C)c(=O)n(-c2ccccc2)n1C	n	u	16417	n	n
COc1cc(Br)cc2cc(C(=O)N3CCN(c4ccccn4)CC3)c(=O)oc12	n	n	23664	n	n
Cc1ccccc1NC(=S)N(CCCN1CCOCC1)Cc1ccccn1	n	n	n	n	39
Cc1ccc(/C=C/S(=O)(=O)NCCC(=O)NCc2ccc(F)cc2)cc1	n	n	n	n	n
COc1ccc(CCN(C)C(=O)c2cc(S(=O)(=O)N3CCCCC3)ccc2Cl)cc1OC	n	n	n	n	n
CCCCNC(=O)c1ccc(CS(=O)(=O)Cc2ccccc2F)o1	n	n	n	n	n
Cc1ccc(-c2noc(CN(C(=O)Cc3ccccc3)C(C)C)n2)cc1	n	u	19931	n	n
c1ccc(CN2CCN(c3nc(-c4ccccn4)nc4ccccc34)CC2)cc1	n	n	n	n	n
Cc1cc(Br)cn2c(Cc3ccccc3)c(-c3cccc(Cl)c3)nc12	n	n	n	x	n
COC(=O)c1c(NC(=O)c2ccc(Br)s2)sc2c1CCC2	n	n	21623	n	n
CCCSc1nc2c(c(=O)n(C)c(=O)n2C)n1C	n	n	n	n	n
